Source: PubChem BioAssay (EPA / NIEHS)
Records with an inconclusive call do not appear. Active and inactive are the calls of the source. Rule for the calls: active = hit-call score of the fitted dose curve at least 0.9, where 1 is the maximum; inconclusive = response in the unintended direction; inactive = score below 0.9.

read-out: HMG-CoA synthase (HMGCS2), HMGCS2 (gene 3158); assay: CLD_HMGCS2_24hr: CellzDirect (CLD) Gene Expression Assay for HMG-CoA synthase (HMGCS2) at 24 hours (AID 2283691)
Protocol: CLD_24hr is a cell-based, multiplexed-readout assay that uses hepatocyte, a human liver primary cell, with measurements taken at 24 hours after chemical dosing in a 96-well plate.CLD_HMGCS2_24hr is one of 16 assay component(s) measured or calculated from the CLD_24hr assay. It is designed to make measurements of mRNA induction, a form of inducible reporter, as detected with chemiluminescence signals by Quantitative Nuclease Protection Assay (qNPA) technology.Data from the assay component CLD_HMGCS2_24hr was analyzed at the endpoint, CLD_HMGCS2_24hr, in the positive analysis fitting direction relative to DMSO as the negative control and baseline of activity. Using a type of inducible reporter, gain-of-signal activity can be used to understand changes in the reporter gene as they relate to the gene HMGCS2. Furthermore, this assay endpoint can be referred to as a primary readout. To generalize the intended target to other relatable targets, this assay endpoint is annotated to the lyase intended target family, where subfamily is HMG-CoA synthase.
Human hepatocyte cultures were treated daily for two consecutive days with fresh dosing solutions containing appropriate concentrations of the 320 ToxCast chemicals (chemical identities were blinded to CellzDirect and other ToxCast collaborators), vehicle control (0.2% DMSO), and positive control inducers as summarized in Table 1. Due to the large number of treatment groups and chemicals examined, the ToxCast chemicals were divided into two groups (spanning two independent cultures of hepatocytes from separate donor preparations (Hu778: ToxCast plates 1 and 2; Hu776: ToxCast plates 3 and 4). Each preparation of human hepatocyte cultures was treated with respective vehicle control, medium only control, set of six positive controls/reference chemicals for the five hepatic receptor pathways, and a subset of eight of the ToxCast chemicals (indoxacarb, pyrithiobac-sodium, norflurazon, cyhalofop-butyl, methomyl, thiram, acetochlor, and propiconazole). These replicate data, coupled with internal replicates designed within the blinded ToxCast chemical library, provided additional data to evaluate interindividual differences between hepatocyte preparations and their potential impact on chemical profiles.Cell morphology and integrity were evaluated using phase-contrast microscopy as an indicator of hepatocyte cell health (Tyson & Green, 1987). Cultures for each treatment group (i.e., media, vehicle [0.2% DMSO], positive control inducers [multiple concentrations], and the ToxCast chemicals [multiple concentrations]) were observed and cell morphology was assessed relative to vehicle control cultures at each harvest time point (0, 6, 24, or 48 h). […] Images were evaluated at the conclusion of the study to assess changes in cell integrity and account for the effects of chemical exposure on uncharacteristic changes in concentration-dependent gene expression profiles. The results from these determinations of apparent cytotoxicity were annotated (yes/no) alongside the corresponding qNPA data for reference.At the conclusion of each treatment period, hepatocyte cultures (96-well) were washed with 1 volume of HBSS, lysed by addition of 25 ul ArrayPlate lysis buffer (HTG, Tucson, AZ), and 70 ul/well of Denaturation Oil, denatured by incubation at 95C for 10 min, and frozen at approximately -70C until analysis by nuclease protection assay (qNPA) (Roberts et al., 2007). For qNPA analysis, cell lysates were thawed at 50C for approximately 30 min, qNPA probes were added, and samples were incubated at 95C for 10 min to begin the detection process by denaturing the target RNA, dissociating the duplexes and secondary structure hybridization. At the conclusion of the hybridization period, S1 nuclease reagent was added to each sample to digest all nonprotected nucleotides at 50C for 60-90 min. […]

Compound | outcome | AC50
CSC(=O)c1c(C(F)F)nc(C(F)(F)F)c(C(=O)SC)c1CC(C)C | inactive | –
CCOc1nc(F)cc2nc(S(=O)(=O)Nc3c(Cl)cccc3Cl)nn12 | inactive | –
CC(C)N1C(=O)c2ccccc2NS1(=O)=O | inactive | –
CCCN(CC)CC1COC2(CCC(C(C)(C)C)CC2)O1 (stereo unspecified) | – | 74.2 nM (active)
Nc1c(Cl)c(Cl)nc(C(=O)O)c1Cl | inactive | –
COC(=O)NS(=O)(=O)c1ccc(N)cc1 | inactive | –
N#CN=C1SCCN1Cc1ccc(Cl)nc1 | inactive | –
CS(=O)(=O)c1ccc(C(=O)C2C(=O)CCCC2=O)c([N+](=O)[O-])c1 | inactive | –
COP(=O)(OC)O/C(C)=C/C(=O)N(C)C | inactive | –
CC1(C)C(C(=O)OC(C#N)c2cccc(Oc3ccccc3)c2)C1(C)C (stereo unspecified) | inactive | –
CCNC(=O)NC(=O)C(C#N)=NOC | inactive | –
Cc1nc(N(C)C)nc(OC(=O)N(C)C)c1C | inactive | –
CN=C=S | inactive | –
CCOP(=O)(OCC)Oc1nc(Cl)c(Cl)cc1Cl | inactive | –
CCOC(=O)C(C)OC(=O)c1cc(Oc2ccc(C(F)(F)F)cc2Cl)ccc1[N+](=O)[O-] (stereo unspecified) | – | 310 nM (active)
COCc1cnc(C2=NC(C)(C(C)C)C(=O)N2)c(C(=O)O)c1 (stereo unspecified) | inactive | –
